# PubChem BioAssay AID493098 (Sanford-Burnham Center for Chemical Genomics, 2011)
# Several values for one entry are separate records, joined by “and”; a condition that tells them apart may be missing. Equal entries are not always repeated. The whole screen tested about 340,000 compounds, of which about 1,700 (0.5%) were called active.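 Rule for the calls: active = compounds whose inhibition of the agonist-driven luminescence signal at 20 µM reaches about 50% (limit read from the data); inactive = the rest.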 For the sample, actives were picked, then their nearest neighbours and some compounds at random.
# Target: C-C chemokine receptor type 6 (Homo sapiens) (UniProt P51684)
# Assay: CCR6 receptor antagonists, primary screen, cell-based, CHO-K1, luminescence, beta-arrestin, uHTS (AID 493098);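 note: cells stimulated with CCL20 at 14 nM final; plate controls were DMSO with CCL20 for no effect and DMSO without agonist for full effect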
# Conditions: CHO-K1 CCR6 PathHunter beta-arrestin, CCL20-stimulated, at 20 µM, active compounds read high
# C-C chemokine receptor type 6 (Homo sapiens), sequence (P51684 whole entry, looked up): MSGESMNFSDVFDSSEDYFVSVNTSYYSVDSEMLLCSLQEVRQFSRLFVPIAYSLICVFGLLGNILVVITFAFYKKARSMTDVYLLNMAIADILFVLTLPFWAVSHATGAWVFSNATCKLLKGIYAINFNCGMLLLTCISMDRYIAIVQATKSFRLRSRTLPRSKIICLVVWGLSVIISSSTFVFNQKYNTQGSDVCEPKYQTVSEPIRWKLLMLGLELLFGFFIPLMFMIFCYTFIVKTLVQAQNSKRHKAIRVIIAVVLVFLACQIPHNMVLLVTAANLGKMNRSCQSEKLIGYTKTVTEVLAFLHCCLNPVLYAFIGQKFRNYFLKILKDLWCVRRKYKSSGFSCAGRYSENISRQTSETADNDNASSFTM
row,SMILES,inhibition
1,Cc1nc2nc(C)c(NS(=O)(=O)c3ccc(C(C)(C)C)cc3)c(=O)n2[nH]1,6.13% (inactive)
2,O=C(NC(=S)Nc1ncccn1)c1ccccc1Br,1.75% (inactive)
3,Cc1ccc(S(=O)(=O)N2CCN(C)CC2)cc1,13.6% (inactive)
4,O=C(COC(=O)CCc1c[nH]c(=O)[nH]1)Nc1ccccc1Cl,-11.7% (inactive)
5,Cc1csc(NC(=S)Nc2cccc(Cl)c2)n1,60% (active)
6,OCCNc1nc(Nc2ccc(Cl)c(Cl)c2)nc2ccccc12,-13.9% (inactive)
7,COc1ccc2c(c1)c(=Cc1ccc(N(C)C)cc1)c1cc(-c3ccccc3)[n+](C)n12,67.2% (active)
8,C#CCO[C@@H]1C[C@H](n2cnc3c(=O)[nH]c(NC(=O)C(C)C)nc32)O[C@@H]1CO,-6.43% (inactive)
9,O=C(CSc1ccc2nnc(-c3ccccc3)n2n1)N1CCCc2ccccc21,-9.56% (inactive)
10,Cc1ccc(-n2ncc3c(Nc4cccc(C(=O)O)c4)ncnc32)cc1,9.65% (inactive)
11,COc1ccc(C2C(C(C)=O)=C(O)C(=O)N2c2nccs2)cc1 (stereo not drawn),22.9% (inactive)
12,Cc1cccc(-n2c(O)c(C=Nc3ccccc3N)c(=O)[nH]c2=O)c1,88.4% (active)
13,CC(C)(C)CN1CCNC(=O)C1CC(=O)NC1Cc2ccccc2C1 (stereo not drawn),-8.22% (inactive)
14,COc1cccc(CNC(=O)c2cccnc2Sc2ccc(Cl)cc2)c1,-12.9% (inactive)
15,COc1ccc2c(c1)[C@H]1[C@H](CO2)[C@H](c2ccccc2)[C@]2(C)C(=O)Nc3cc(F)c(F)cc3C(=O)N12,-0.31% (inactive)
16,COC(=O)Cc1ccc(NC(=S)NCc2ccccc2)cc1,-10.8% (inactive)
17,O=[N+]([O-])c1ccc(N2CCOCC2)cc1,7.93% (inactive)
18,COc1cccc(CN2CCN(Cc3ccc4cccc(F)c4n3)CC2CCO)c1 (stereo not drawn),11.8% (inactive)
19,O=[N+]([O-])c1ccc(N=NNc2ccc([N+](=O)[O-])cc2)cc1,58.2% (active)
20,COc1ccc(CCOC(=O)CNC(=O)c2ccc(Cl)cc2Cl)cc1,27.9% (inactive)
21,Cc1cc(C)c(C2C3=C(Nc4c2c(C)nn4-c2ccccn2)c2ccccc2C3=O)c(C)c1 (stereo not drawn),53.2% (active)
22,CCOc1ccc(S(=O)(=O)N2CCCCC2)cc1NC(=O)CN1CCCC1c1cccs1 (stereo not drawn),13.2% (inactive)
23,COC(=O)c1ccc(-c2noc(CN(Cc3ccccn3)CC3CCCO3)n2)cc1 (stereo not drawn),5.23% (inactive)
24,Cc1ccc(S(=O)(=O)NCc2ccc(C(=O)NC3CCC(C)CC3)cc2)cc1 (stereo not drawn),19.3% (inactive)

row,SMILES,inhibition
1,Cc1cc(Cl)nc(NC(=O)Nc2cccc(Cl)c2)n1,16% (inactive)
2,O=C(COc1ncnc2ccccc12)NC(=O)NCc1ccccc1,3.38% (inactive)
3,COc1ccc(C(=O)NCC(=O)N/N=C/c2cccnc2)cc1,-3.8% (inactive)
4,Cc1cc(C(=O)N/N=C/c2cc([N+](=O)[O-])cc(C)c2O)n[nH]1,34.7% (inactive)
5,Nc1nnnn1/N=C/c1cc([N+](=O)[O-])ccc1O,23.1% (inactive)
6,CCc1nnc(NC(=O)C2CCN(C(=O)c3ccccc3C)CC2)s1,1.37% (inactive)
7,O=C(Nc1ccccc1Cl)/C(Cl)=C(\Cl)S(=O)c1ccccc1 (stereo not drawn),95.1% (active)
8,CN(C(=O)CSc1nnc(Nc2ccccc2)s1)C1CCS(=O)(=O)C1 (stereo not drawn),4% (inactive)
9,CCOC(=O)c1nnn2c1nc(N1CCN(c3ccccc3)CC1)c1ccccc12,13.9% (inactive)
10,Cc1ccc(C(=O)NC2CCN(C(=O)Nc3ccc(F)cc3)CC2)cc1,-8.58% (inactive)
11,CN(C)C(=S)N=c1ssc(=S)n1Cc1ccco1,59.8% (active)
12,N#CCCn1cnc2ccccc21,8.21% (inactive)
13,C=CCn1c(N)c(C(=O)OCC(C)C)c2nc3ccccc3nc21,56.9% (active)
14,Cc1ccccc1N1C(=O)C2ON(c3ccccc3)C(c3ccncc3)C2C1=O (stereo not drawn),-6.39% (inactive)
15,COC(=O)/C=C\C(=O)Nc1cccc([N+](=O)[O-])c1,106% (active)
16,CC(=NNC(=S)N1CCCCCC1)c1ccccn1,21.3% (inactive)
17,CC1CC2=C(CC1/C=N/NC(N)=S)C(C)(C)CCC2 (stereo not drawn),76.2% (active)
18,Cc1cc(Cl)c(S(=O)(=O)NCc2cccnc2)cc1OCC(N)=O,-11.7% (inactive)
19,COC(=O)c1ccc(NCc2cc(O)ccc2O)cc1,20.3% (inactive)
20,O=C(Nc1cccc([N+](=O)[O-])c1)Nn1cnnc1,12.5% (inactive)
21,O=C1c2ccccc2-c2ncnc3c(N4CCOCC4)cc(N4CCOCC4)c1c23,55.9% (active)
22,CN1C=CC=C/C1=C1\SC(=S)N(Cc2ccccc2)C1=O,25.3% (inactive)
23,CCCC1CCC(=NNC(=S)NCCc2ccccc2)CC1 (stereo not drawn),54.4% (active)
24,CN(C)CCn1c2c(c(SCC(=O)NCc3ccccc3)nc1=O)CCC2,8.36% (inactive)

row,SMILES,inhibition
1,N#Cc1cccc(OC(=O)c2ccc3c(=O)n4c(nc3c2)CCC4)c1,9.54% (inactive)
2,O=c1nc(N/N=C/c2ccco2)cn[nH]1,3.85% (inactive)
3,Cc1ccc(/C([O-])=C(/C(=S)NCc2ccco2)[n+]2ccccc2)cc1[N+](=O)[O-],14.2% (inactive)
4,CCC(C)N(C(=O)Cn1nc(C)c([N+](=O)[O-])c1C)C1CCS(=O)(=O)C1 (stereo not drawn),-5.11% (inactive)
5,C=CCn1c(C(C)NC(=O)CC)nc2ccccc21 (stereo not drawn),2.5% (inactive)
6,COc1cc(/C=C2/SC(=S)N(Cc3ccccc3)C2=O)cc(OC)c1O,52.9% (active)
7,O=c1onc(-c2cccs2)n1Cc1ccccc1,2.59% (inactive)
8,CN(/N=C/c1ccccc1)C(=S)c1ccccc1,23.9% (inactive)
9,Nc1ccc(SCCN2C(=O)c3ccccc3C2=O)cc1,-6.02% (inactive)
10,Cc1ccc(C(=O)CNc2ccc(F)cc2)cc1,90.9% (active)
11,CCN(CC)CCCN=Cc1c(O)n(-c2ccc(C)cc2)c(=O)c2ccccc12,6.64% (inactive)
12,O=C(N/N=C/c1cc([N+](=O)[O-])ccc1O)/C(=C\c1cccs1)NC(=O)c1ccccc1,34.4% (inactive)
13,COc1cc(/C=C2/C(=O)NN(c3ccc(F)cc3)C2=O)cc([N+](=O)[O-])c1O,51.9% (active)
14,Cc1ccc2oc(=O)c3cnn(CC(=O)N(Cc4ccco4)C4CCCCC4)c3c2c1,20.4% (inactive)
15,CC(NC(=O)c1ccccc1)C(=O)Nc1ccccc1 (stereo not drawn),-0.64% (inactive)
16,N#CC1(NC(=O)COC(=O)Cc2n[nH]c(=O)c3ccccc23)CCCCC1,-0.31% (inactive)
17,COc1ccc(F)cc1C(=O)COC(=O)c1n[nH]c(=O)c2ccccc12,24.8% (inactive)
18,O=C(O)CCN(Cc1ccccc1)S(=O)(=O)c1c(Cl)cccc1Cl,4.62% (inactive)
19,Oc1ccc(N=Nc2nccs2)c(O)c1,67% (active)
20,O=C(Nc1ccc(Br)cc1F)C1CC(=O)N(C2CCCCC2)C1 (stereo not drawn),1.54% (inactive)
21,COCCn1c(SCC(=O)Nc2ccccc2F)nc2c(c1=O)SCC2,-9.89% (inactive)
22,CN(C)/C=N/c1cc(=O)n(C)c(=O)n1CC1CC1,-0.5% (inactive)
23,C=CCn1c(P(C)(=O)O)nc2ccccc21,2.22% (inactive) and 1.13% (inactive)
24,Cc1ccccc1C(=O)OC1OC(=O)C(Cl)=C1Nc1ccccc1 (stereo not drawn),17.2% (inactive)

row,SMILES,inhibition
1,CCCN(C(=O)COC(=O)CNS(=O)(=O)c1ccc(NC(C)=O)cc1)C1CCS(=O)(=O)C1 (stereo not drawn),4.25% (inactive)
2,Cc1cc(NC(=O)CCC(=O)N(Cc2ccccc2)C(C(=O)NC2CCCC2)c2ccc(C)o2)no1 (stereo not drawn),7.11% (inactive)
3,Cc1cccc(N2C(=O)CC(SC(N)=Nc3ccccc3)C2=O)c1 (stereo not drawn),5.48% (inactive)
4,O=C(C1CCCO1)N(Cc1ccccc1)c1ccccc1 (stereo not drawn),2.47% (inactive)
5,CC(C)N(Cc1ccccc1)C(=S)Nc1ccc(OC(F)F)cc1,18.4% (inactive)
6,CCC(CC)c1nnc(NC(=O)C2=COCCO2)s1,-8.69% (inactive)
7,C=CS(=O)c1sc(Cl)c(N2CCOCC2)c1[N+](=O)[O-] (stereo not drawn),93.5% (active)
8,O=C(NC(Nc1nc2ccc([N+](=O)[O-])cc2s1)(C(F)(F)F)C(F)(F)F)c1ccccc1,34.6% (inactive)
9,Cc1ccc(Oc2ccc3c(c2)C(=O)N(c2cccc4cccnc24)C3=O)cc1,8.43% (inactive)
10,Cc1ccc(-n2c(O)c(C=Nc3ccc(S(=O)(=O)Nc4ncccn4)cc3)c3ccccc3c2=O)cc1C,13.7% (inactive)
11,CN(CCc1ccccn1)C(=O)c1ccc(OC2CCN(CCc3ccccc3)CC2)cc1,13.6% (inactive)
12,CCn1c(=O)c2ccccc2n(CC(=O)N2CCCc3ccccc32)c1=O,9.45% (inactive)
13,C/C=C/C=C/C(=O)O,-5.26% (inactive)
14,O=[N+]([O-])c1ccc(N(CCO)Cc2ccccc2)c([N+](=O)[O-])c1,12.9% (inactive)
15,O=C(Cc1ccccc1)N1N=C(c2ccncc2)CC1(O)C(F)(F)F (stereo not drawn),6.09% (inactive)
16,CC1CN(C(=O)COC(=O)c2cccc(NS(=O)(=O)c3ccccc3)c2)CC(C)O1 (stereo not drawn),-4.23% (inactive)
17,CCOC(=O)c1c(C)[nH]c(C)c1S(=O)(=O)NCCCc1ccco1,0.21% (inactive)
18,Cc1ccc(C)c(NC(=O)c2ccc3nccnc3c2)c1,-3.74% (inactive)
19,Cc1cccc(NC(=O)CCN2CC(C)CC(C)C2)c1 (stereo not drawn),8.72% (inactive)
20,CC(Sc1nc2c([nH]c3ccccc32)c(=O)n1C)c1ccccc1 (stereo not drawn),5.65% (inactive)
21,O=[N+]([O-])c1c(NCCO)cc(Sc2nc3ccccc3s2)c2nonc12,114% (active)
